Source: PubChem BioAssay AID2289 (National Center for Advancing Translational Sciences (NCATS), 2010)
In all, about 340,000 compounds went through this assay and about 3,300 (0.97%) were called active. Inconclusive results (about 9%) are left out. Calls come from the whole dose curve; as a rule, active = well fitted inhibition curve with a large enough effect; inconclusive = small, poorly fitted or top-dose-only effect, or effect the other way; inactive = flat fitted curve, though single readings scatter. The list shows a part of the results.

assay: qHTS Assay for Modulators of miRNAs and/or Inhibitors of miR-21; conditions: HeLa miR-21-FLuc reporter, luciferase luminescence, 48 h; actives lower the signal; note: nearly all actives have a fitted effect of over 55% in size
Summary of the method: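 Luminescence from a firefly luciferase reporter carrying a miR-21 binding site downstream, stably expressed under a CMV promoter in HeLa cells that make miR-21 endogenously, reports miRNA modulation after 48 h compound exposure up to approximately 40uM final.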
Potency is the fitted concentration of half-maximal effect.

Potency, active:
N#Cc1c(/N=C/c2cccs2)sc2c1CCCCC2 0.464 µM, CCOC(=O)c1c(C)[nH]c(N=Nc2cccc(OC)c2)c1C 0.927 µM, CC(C)(C)NC(=O)NC(=O)COc1ccc(Br)cc1Br 0.585 µM, Cc1ccc(OC(=O)c2cccc(S(=O)(=O)N(C)C)c2)c(-n2nc3ccccc3n2)c1 5.85 µM, COc1ccc(NC(=O)CSCc2ccccc2C)cc1 7.36 µM, COc1ccc(-c2cn3ccccc3n2)cc1[N+](=O)[O-] 2.33 µM, CC(/C=N/NC(=O)Cc1cccs1)=C\c1ccccc1 6.56 µM, COc1ccc(NC(=S)Nc2cc(C)ccn2)c(OC)c1 1.65 µM, O=c1c2ccccc2nnn1COc1cccc(Cl)c1 13.1 µM, O=C(N/N=C/C(Cl)=C\c1ccccc1)c1cccs1 1.85 µM, NC(=O)c1cnn(-c2cc(Oc3ccccc3)ncn2)c1N 2.07 µM, O=C(O)c1ccc(N/N=C/c2ccnc3ccccc23)cc1 3.69 µM, N#Cc1ccccc1OCc1nnc(-c2ccccc2Br)o1 1.31 µM, Cc1ccc(-c2onc3ccc(C(=O)O)cc23)cc1 1.17 µM, CCc1ccc(OCc2ccc(C(=O)OC)o2)cc1 5.21 µM, COC(=O)c1ccc(COc2ccc3c(c2)CCC3)o1 5.21 µM, CCc1ccc(C(=O)CCC2CCCCC2=O)cc1 (configuration not stated) 16.5 µM, CCOCCn1c(N2CCN(c3ccccc3)CC2)nc2c1c(=O)[nH]c(=O)n2C 6.56 µM, COc1ccc(OC)c(N/C(C)=C/C(=O)c2ccccc2)c1 7.36 µM, CSc1n[nH]c(-c2ccc(C(F)(F)F)cc2)n1 7.36 µM, CCc1cc2cc(C(=O)Nc3ccc(F)cc3)sc2s1 1.65 µM, CCc1ccc(OCC(=O)N2CCc3ccccc32)cc1 4.65 µM, C#CCNC(=O)/C=C/c1ccc(C)cc1 8.26 µM, CCCn1c(SCc2nc3ccccc3s2)n[nH]c1=O 6.56 µM, O=C(NCC1CCCO1)c1cc(-c2ccccc2F)no1 (configuration not stated) 14.7 µM, CCOc1ccc(N=C/C=C/c2ccccc2)c(O)c1 3.29 µM, NC(=O)c1ccccc1NC(=O)c1ccc(-c2ccc(Br)cc2)o1 1.17 µM, Fc1cccc(Cl)c1CNc1n[nH]c(-c2ccco2)n1 7.36 µM, Cc1nc(NC(=S)NC(=O)c2cccs2)ccc1Br 14.7 µM, N/C(Cc1cccc2ccccc12)=N\OC(=O)Cc1cccs1 11.7 µM, Fc1ccccc1Nc1nc2c(s1)CCc1ccccc1-2 0.464 µM, CN(C)/C=N/c1nc2ccc3c(c2s1)CCCC3 2.33 µM, CCOC(=O)c1cnc(-c2ccccc2)nc1N(C)C 7.36 µM, NC(=O)c1sc2nc(-c3ccco3)ccc2c1N 14.7 µM, CC1CC1C(=O)OCC(=O)Nc1ccc(N=Nc2ccccc2)cc1 (configuration not stated) 1.47 µM, COc1ccc2c(c1)OC/C(=C/c1cccs1)C2=O 5.85 µM, Cc1ccc(NC(=O)C2Cc3ccccc3O/C2=N\O)cc1C (configuration not stated) 14.7 µM, O=C(NCC1CCCO1)c1sc2ccccc2c1Cl (configuration not stated) 3.29 µM, Cc1ccc(-c2nc3cccnc3s2)cc1NS(C)(=O)=O 4.14 µM, CC(C)(CO)NC(=O)c1ccc2c(c1)C(=O)c1ccccc1-2 5.21 µM, CC1CCCCN1c1nc(-c2ccc(C(C)(C)C)cc2)nc2ccccc12 (configuration not stated) 0.585 µM, COc1ccc2nc(SCc3ccccc3)nc(C)c2c1 1.17 µM, CCN1CCN(Cc2ccc(NC(=O)Nc3ccccc3Cl)cc2)CC1 1.31 µM, CCn1c(=NC(=O)c2ccc3c(c2)OCCO3)sc2c(C)ccc(OC)c21 1.31 µM, Clc1ccccc1CSc1ncn(-c2ccccc2)n1 5.85 µM, Oc1cccc(-c2nc3ccc4ccccc4c3c3c2CCC3)c1 5.21 µM, Cc1ccc(SC[C@H](CC(C)C)N2CCN(C)CCC2=O)cc1 10.4 µM, CCc1ccc(NC(=O)c2n[nH]c(=O)c3ccccc23)cc1 1.04 µM, O=c1c2ccccc2nnn1CSc1nc2ccccc2[nH]1 4.65 µM, Cc1ccsc1/C=C1\CCC(C2CCCC2)C1=O (configuration not stated) 3.69 µM, O=C(CSc1ccc(F)cc1)Nc1ccc(C2SCCS2)cc1 11.7 µM, O=C(Cn1nnc(-c2ccc3c(c2)OCO3)n1)Nc1ccccc1C(=O)O 14.7 µM, Oc1ccc(/C=N/Nc2ccc(C(F)(F)F)cn2)cc1O 10.4 µM, CC(=O)C(C)Oc1ccc2c3c(c(=O)oc2c1)CCCC3 (configuration not stated) 16.5 µM, COc1ccc(/C(N)=N/OC(=O)Cc2cccs2)cc1 6.56 µM, COC(=O)c1ccc(Cn2nnc3sc4c(c3c2=O)CCCC4)cc1 6.56 µM, O=C(OCc1csc(-c2ccccc2)n1)c1ccccc1O 9.27 µM, O=C(COc1ccc2ccccc2c1Br)NC(=S)Nc1cccc(CO)c1 20.7 µM, COc1ccc(Cn2c(C3CC3)nc3ccc(NC(C)=O)cc3c2=O)cc1 3.29 µM, CCSc1nnc2ccc(-c3ccc(C)cc3)nn12 16.5 µM, O=C(OCC(=O)N1CCOCC1)c1ccccc1Cc1ccccc1 2.93 µM, COc1ccc(/C=N/n2c(N)nc3ccccc32)cc1OC 16.5 µM, CCSc1nc(N)nc(-c2cccs2)c1C#N 16.5 µM, Cn1c(N)c(C(=O)/C=C/c2ccccc2)c(=O)[nH]c1=O 5.85 µM, CCOC(=O)C1(Cc2cccc(OC)c2)CCCN(C(=O)CCN2CCCO2)C1 (configuration not stated) 5.85 µM, O=C(COc1ccc2c(c1)CCC2)N1CCc2ccccc21 3.29 µM, CCOC(=O)c1cc2c(=O)c3cc(C)ccc3oc2nc1C 1.04 µM, COc1cccc(C(=O)Nc2cc3c(cc2Br)OCCCO3)c1 2.07 µM, Cc1ccccc1C(=O)OCc1cc(=O)n2nc(C(C)C)sc2n1 2.33 µM, CC1CCc2c(sc(/N=C/N(C)C)c2C#N)C1 (configuration not stated) 7.36 µM, O=C1CCCC(O)=C1N=Nc1ccc2c(c1)OCO2 14.7 µM, O=C(Nc1ccc(Br)cn1)c1cccc(-c2cc3ccccc3oc2=O)c1 3.69 µM, COc1ccccc1OCC(=O)Nc1ccc2c(c1)OCO2 18.5 µM, Cc1ccc(CNC(=O)Nc2ccccc2)c(C)c1 1.65 µM, Cc1ccc2nc(Cl)c(/C=C/C(=O)c3ccco3)cc2c1 14.7 µM, Cc1ccc(NC(=O)CNCc2cccs2)c(Br)c1 14.7 µM, Cc1ccc(C(=O)CCC2CCCCC2=O)cc1 (configuration not stated) 14.7 µM, O=C(O)c1ccc(-c2nc(-c3ccccc3)cs2)cc1 2.61 µM, Cc1c(/C=C/C(=O)c2ccc(O)cc2)cnn1C 18.5 µM, O=C(Nc1ccccc1F)N1CCc2ccccc2C1 4.65 µM, CCCC(=O)N1c2ccc(-c3csc(N)n3)cc2CC1C (configuration not stated) 1.85 µM, Cc1cc(Cl)c2oc(C(=O)N3CCN(c4cccc(C)n4)CC3)c(C)c2c1 4.65 µM, O=C(/C=C/c1cccc2ccccc12)N1CCOCC1 6.56 µM, O=C(N/N=C/c1cn(-c2ccccc2)nc1-c1cc2ccccc2o1)c1ccccc1Br 0.927 µM, O=c1c2c3c(sc2nc(NCCO)n1Cc1ccco1)CCCCC3 16.5 µM, O=C(NC(=S)Nc1ccc(Br)cn1)c1cccs1 0.521 µM, Cc1nc2cc(NC(=O)C3COc4ccccc4O3)ccc2s1 (configuration not stated) 4.14 µM, COc1ccc2oc(=N)c(C(=O)Nc3ccccc3Cl)cc2c1 0.414 µM, COc1ccccc1CC(=O)NCc1csc(-c2cccs2)n1 6.56 µM, S=c1[nH]nc(-c2ccc(Cl)cc2Cl)n1-c1ccccc1 5.21 µM, Cc1cccc(-n2cnc3cc(C(=O)N4CCCCC4)ccc32)c1 9.27 µM, O=C(OCc1ccccc1)N1CCc2ccccc21 1.17 µM, Cc1ccc2c(CN(C)Cc3cccc(F)c3)cc(=O)oc2c1 13.1 µM, COc1ccc(CCNc2ncccc2C#N)cc1OC 6.56 µM, COC(=O)c1ccc(COc2ccc(C)c(C)c2)o1 14.7 µM, N#Cc1ccccc1NC(=O)c1ccc2c(Cl)c3c(nc2c1)CCCC3 2.93 µM, CN(C)c1ccc(/C=C/c2nnnn2-c2ccccc2)cc1 1.65 µM, Cn1c(-c2ccc3nc(N)sc3c2)nc2cc(N)ccc21 18.5 µM, CCOC(=O)c1c(C)[nH]c(C(=O)OCc2ccccc2F)c1C 0.414 µM, Cc1nnc(SCc2ccccc2)c2cc3sccc3n12 14.7 µM, Cc1ccc(C(=O)Nc2cc3c(cc2Cl)OCCCO3)cc1 1.31 µM, O=C(COc1ccccc1Cl)N1CCc2ccccc21 2.07 µM, COc1ccc(NC(=O)CSc2ccccc2)c([N+](=O)[O-])c1 7.36 µM, COc1ccccc1C(=O)Nc1nnc(SCC(=O)NC2CCCC2)s1 0.414 µM, O=C(COc1ccccc1[N+](=O)[O-])Nc1cccnc1 8.26 µM, O=[N+]([O-])c1cccc(-c2ccc(SCc3ccccn3)nn2)c1 6.56 µM, COCc1cc(C)nc2sc(C(=O)Nc3ccccc3O)c(N)c12 13.1 µM
